Some test systems named below: MST1R; MST4; MTOR; MUSK; MYLK2.
What all share (details): Compound Concentration (nM):1000
A further assay deals with T1, MRCKA.
T1 construct: gene CDC42BPA

A further assay deals with T2, MRCKB.
T2 construct: gene CDC42BPB

A further assay has as its system T3, MST1.
T3 construct: gene STK4

The test system of a further assay is T4, MST2.
T4 construct: gene STK3

In another assay the test system is T5, MST3.
T5 construct: gene STK24
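Further: KINOMEscan scanMAX binding as percent activity remaining versus control; lower means stronger binding.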

With `CN(C)CCNC(=O)Nc1ccc(N(C)c2ccnc(Nc3ccc(CS(C)(=O)=O)cc3)n2)cc1.Cl` [GW830900A], the “Percent Control” value in the assay with MRCKA is 95%; with MRCKB it was 96%; in the assay on MST1R, 100%; in the assay on MST1 it was 100%; in the assay on MST2, 100%; in the assay with MST3, 91%. Further, the “Percent Control” value is 66% in the assay with MST4, 97% in the assay with MTOR, 78% in the assay on MUSK and 100% with MYLK2.

Take `COc1cccc(-n2ncc3c(N/N=C/c4ccncc4)ncnc32)c1` [GW784752X]: the “Percent Control” value in the assay on MRCKA was 100%; in the assay with MRCKB it was 100%; in the assay with MST1R, 100%; in the assay on MST1, 100%; in the assay with MST2, 100%; in the assay on MST3, 93%. Further, the “Percent Control” value in the assay with MST4 was 74%; in the assay with MTOR, 100%; in the assay with MUSK, 100%; in the assay with MYLK2 it was 91%.

In the case of `CC1=C(C(=O)Nc2ccc3[nH]ncc3c2)C(c2ccc3ccccc3c2)CC(=O)N1` (stereo not drawn) [GSK270822A], the “Percent Control” value in the assay on MRCKA was 100%; with MRCKB it was 85%; in the assay on MST1R, 46%; in the assay with MST1, 93%; in the assay with MST2, 73%; in the assay on MST3 it was 90%. For the same molecule, the “Percent Control” value is 53% in the assay on MST4, 100% in the assay on MTOR, 95% in the assay with MUSK and 100% in the assay on MYLK2.

`COc1cc(N2CCN(C(C)C)CC2)ccc1Nc1nc(Nc2ccc(F)cc2C(=O)NC[C@@H](O)CO)c2cc[nH]c2n1` [GSK1392956A]: the “Percent Control” value in the assay with MRCKA is 100%; with MRCKB it was 100%; in the assay with MST1R, 100%; in the assay on MST1, 100%; with MST2 it was 92%; in the assay on MST3, 90%. The “Percent Control” value in the assay on MST4 is 94%; in the assay on MTOR, 100%; with MUSK, 100%; with MYLK2 it was 100%.

With `COc1ccc(COc2ccc(Cc3cnc(N)nc3N)cc2OC)cc1` [GW632580X], the “Percent Control” value is 100% in the assay with MRCKA; 100% in the assay on MRCKB; 100% in the assay with MST1R; 85% with MST1; 73% in the assay with MST2; 97% in the assay with MST3. Further, the “Percent Control” value in the assay with MST4 was 90%; in the assay on MTOR, 96%; in the assay with MUSK, 100%; in the assay with MYLK2, 100%.

Turning to `COc1ccccc1-c1cc(/C=C2\C(=O)Nc3ncc(Br)cc32)cc(Br)c1O` [GW442130X], the “Percent Control” value was 100% in the assay on MRCKA; 100% with MRCKB; 100% in the assay on MST1R; 100% with MST1; 95% in the assay with MST2; 100% in the assay with MST3. Moreover, the “Percent Control” value is 100% with MST4, 77% in the assay with MTOR, 100% in the assay on MUSK and 97% in the assay on MYLK2.

Turning to `CCS(=O)(=O)c1ccc(OC)c(Nc2ncc(-c3cccc(F)c3)o2)c1` [GW621970X], the “Percent Control” value with MRCKA, in the assay on MRCKB, in the assay on MST1R, in the assay with MST1, in the assay on MST2 and in the assay with MST3 was 100% throughout. Also, the “Percent Control” value in the assay on MST4 was 93%; in the assay with MTOR, 100%; with MUSK it was 100%; in the assay on MYLK2 it was 98%.

Regarding `Nc1ncnc2occ(-c3ccc(NC(=O)Nc4cc(C(F)(F)F)ccc4F)cc3)c12` [GW770249X], the “Percent Control” value in the assay with MRCKA is 100%; with MRCKB it was 100%; in the assay with MST1R, 100%; with MST1, 100%; in the assay with MST2, 83%; in the assay with MST3, 82%. The “Percent Control” value with MST4 is 59%; in the assay on MTOR, 100%; in the assay with MUSK it was 1.4%; in the assay on MYLK2 it was 83%.

For `NS(=O)(=O)c1ccc(N/N=C2\C(=O)Nc3ccc(Cl)cc32)cc1` [GW280670X], the “Percent Control” value in the assay with MRCKA, with MRCKB, in the assay on MST1R, with MST1, with MST2 and in the assay on MST3 was 100% each time. Moreover, the “Percent Control” value with MST4 was 63%; in the assay with MTOR, 100%; with MUSK it was 100%; with MYLK2, 100%.

Source of the values: publication PMC7826789 (International Journal of Molecular Sciences, 2021).
